Source: PubChem BioAssay (Tox21)
Inconclusive results are not listed. Calls of active or inactive are those of the source. Unless noted, calls follow the shape of the dose curve; as a rule, active = well fitted curve in the direction sought with a large enough effect in the repeat runs; inconclusive = weak or mixed curves; inactive = no such curve, though single readings can be large; an effect the other way counts as inactive or inconclusive.

Legend:
[1] = qHTS assay to identify small molecule agonists of the hypoxia (HIF-1) signaling pathway - cell viability counter screen (AID 1224844; calls by dose curve; also: nearly all actives have a fitted effect of over 50% in size)
Outline: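 CellTiter-Glo luminescence read-out, 30 min RT, taken in the same wells as the beta-lactamase HRE reporter assay; HRE-bla ME-180 cells, 0.5% dialyzed FBS, 17 hr compound treatment at 37C, 5% CO2.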

[2] = qHTS assay to identify small molecule agonists of H2AX (AID 1224845; active = well fitted activation curve with a large enough effect in the signal ratio in the repeat runs, not every such curve was filed as active; the % refers to the signal ratio)
Outline: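 Phospho-H2AX Ser139 measured by HTRF (ex 320 nm; em 665 and 620 nm) after 24 hr antibody incubation. Compounds, 15 concentrations, 0.76% DMSO, were applied to CHO-K1 cells for 3hr at 37C before lysis.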

[3] = qHTS assay to identify small molecule agonists of the hypoxia (HIF-1) signaling pathway (AID 1224846; active = well fitted activation curve with a large enough effect in the signal ratio in the repeat runs, not every such curve was filed as active; the % refers to the signal ratio)
Outline: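 Beta-lactamase FRET read-out (CCF4-AM substrate) from ME-180 cells carrying an HRE-driven bla reporter, after 17 hrs compound exposure at 37C/5% CO2. Cells were seeded at 2,000 per well in 0.5% dialyzed FBS medium and preincubated 5 hrs.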

[4] = qHTS assay to identify small molecule agonists of H2AX - cell viability counter screen (AID 1224847; calls by dose curve; also: nearly all actives have a fitted effect of over 30% in size; also: potency is read from the fitted curve at half-maximal effect)
Outline: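 Quantitative HTS viability measurement: CHO-K1 wild-type cells in serum (10% FBS) medium, short 3 hr drug exposure at 37C with 0.76% DMSO, CellTiter-Glo luminescent detection.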

[5] = qHTS RealTime-Glo MT Cell Viability Assay in HepG2 cells - 24 hour (AID 1224867); also: nearly all actives have a fitted effect of over 50% in size
Outline: (§1)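 Tox21 10K library screened in qHTS format on HepG2 cells carrying RealTime-Glo reagents. Compounds were added after a 5 h preincubation, and the luminescent signal from continuous culture was measured repeatedly during 40 h treatment.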

[6] = qHTS RealTime-Glo MT Cell Viability Assay in HEK293 cells - 32 hour (AID 1224868); also: nearly all actives have a fitted effect of over 50% in size; also: potency is read from the fitted curve at half-maximal effect
Outline: (§2)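 Luminescence generated by NanoLuc from substrate produced by living HEK293 cells served as the viability signal. Each value reflects the reading at its stated time point during continuous 40 h compound exposure at 37 C.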

[7] = A CellTox Green Cytotoxicity Assay to monitor cytotoxicity in HEK293 cells - 0 hour (AID 1224869); also: nearly all actives have a fitted effect of over 50% in size
Outline: (§3)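 Read-out: fluorescence of a cell-impermeant cyanine dye staining DNA of dead cells, proportional to cytotoxicity. HEK293, 600 cells/well with reagent, compound (23 nL DMSO) added after 5 h; reads at 0, 8, 16, 24, 32, 40 h.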

[8] = qHTS RealTime-Glo MT Cell Viability Assay in HepG2 cells - 40 hour (AID 1224870); also: nearly all actives have a fitted effect of over 50% in size
Outline: (§4)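 Real-time viability: cells seeded at 600 per well together with NanoLuc and cell-permeant prosubstrate, compounds added after 5 h incubation. Luminescence tracked at 0, 8, 16, 24, 32 and 40 h of exposure.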

[9] = qHTS RealTime-Glo MT Cell Viability Assay in HEK293 cells - 16 hour (AID 1224872); also: nearly all actives have a fitted effect of over 50% in size; also: potency is read from the fitted curve at half-maximal effect
Outline: as §2

[10] = qHTS RealTime-Glo MT Cell Viability Assay in HEK293 cells - 40 hour (AID 1224874); conditions: RealTime-Glo luminescence; max response: hits give low values; also: nearly all actives have a fitted effect of over 50% in size; also: potency is read from the fitted curve at half-maximal effect
Outline: (§5)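 Luminescence readout at each listed time point; HEK293, 600 cells/well, RealTime-Glo MT reagent added with cells; compounds pinned (23 nL in DMSO) after 5 h at 37 C; continuous culture at 37 C.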

[11] = A CellTox Green Cytotoxicity Assay to monitor cytotoxicity in HEK293 cells - 24 hour (AID 1224875); also: nearly all actives have a fitted effect of over 45% in size
Outline: as §3

[12] = A CellTox Green Cytotoxicity Assay to monitor cytotoxicity in HepG2 cells - 16 hour (AID 1224876); also: nearly all actives have a fitted effect of over 45% in size
Outline: (§6)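 HepG2, 600 cells/well premixed w/ CellTox Green; 5 h settle, 37 C/5% CO2; pintool cpd add (DMSO); 37 C, 40 h; fluorescence read at 0, 8, 16, 24, 32, 40 h.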

[13] = qHTS RealTime-Glo MT Cell Viability Assay in HepG2 cells - 32 hour (AID 1224877); also: nearly all actives have a fitted effect of over 55% in size
Outline: as §1

[14] = A CellTox Green Cytotoxicity Assay to monitor cytotoxicity in HepG2 cells - 24 hour (AID 1224878); also: nearly all actives have a fitted effect of over 45% in size
Outline: as §6

[15] = A CellTox Green Cytotoxicity Assay to monitor cytotoxicity in HepG2 cells - 40 hour (AID 1224879); also: nearly all actives have a fitted effect of over 40% in size
Outline: as §6

[16] = qHTS RealTime-Glo MT Cell Viability Assay in HEK293 cells - 0 hour (AID 1224880); also: nearly all actives have a fitted effect of over 45% in size; also: potency is read from the fitted curve at half-maximal effect
Outline: as §5

[17] = A CellTox Green Cytotoxicity Assay to monitor cytotoxicity in HEK293 cells - 40 hour (AID 1224871); also: nearly all actives have a fitted effect of over 45% in size; also: potency is read from the fitted curve at half-maximal effect
Outline: as §3

[18] = qHTS RealTime-Glo MT Cell Viability Assay in HepG2 cells - 8 hour (AID 1224873); also: nearly all actives have a fitted effect of over 55% in size
Outline: as §4

[19] = qHTS assay to identify small molecule antagonists of the estrogen related receptor (ERR) signaling pathway from Tox21 library (AID 1224848); also: nearly all actives have a fitted effect of over 50% in size; also: potency is read from the fitted curve at half-maximal effect
Outline: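 ERR cell line, 2,000 cells/well. 6 h settle, then compound (DMSO) added; 18 h at 37 C; ONE-Glo luminescence after 30 min RT.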

[20] = qHTS assay to identify small molecule agonists of the estrogen related receptor (ERR) signaling pathway from Tox21 library (AID 1224849; calls by dose curve; also: nearly all actives have a fitted effect of over 15% in size); conditions: ERR reporter cell line, ONE-Glo luciferase, 18 h; at 92.4 µM (top of the series) unless noted
Outline: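 Luminescence readout (ONE-Glo, 30 min RT) after 18 h compound exposure at 37 C of NTP-supplied ERR reporter cells; cells were plated 6 h before compound addition by pin tool.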
% is scaled to controls: 0 for no effect and ±100 for the full control effect.

O=C(Cl)c1c(Cl)cccc1Cl
inactive: Potency [1] | Potency [2] | outcome [3] | Potency [4] | Potency [5] | Potency [6] | Potency [7] | Potency [8] | Potency [9] | max response [10] -14.9% | Potency [11] | Potency [12] | Potency [13] | Potency [14] | Potency [15] | Potency [16]

O=C=NC1CCC(CC2CCC(N=C=O)CC2)CC1 (stereo not drawn)
active: Potency [17] 49 µM
inactive: Potency [1] | Potency [2] | outcome [3] | Potency [4] | Potency [5] | Potency [6] | Potency [7] | Potency [8] | Potency [9] | Potency [18] | Potency [12] | Potency [13] | Potency [14] | Potency [15] | Potency [16]

CC(=O)SCc1ccco1
inactive: Potency [1] | Potency [2] | outcome [3] | Potency [4] | Potency [5] | Potency [6] | Potency [7] | Potency [8] | Potency [9] | Potency [18] | max response [10] 13.4% | Potency [11] | Potency [12] | Potency [13] | Potency [14] | Potency [15] | Potency [16]

FC(F)(F)C(F)(F)C(F)(F)C(F)(F)C(F)(F)C(F)(F)CCI
inactive: Potency [1] | Potency [2] | outcome [3] | Potency [4] | Potency [5] | Potency [6] | Potency [7] | Potency [8] | Potency [17] | Potency [9] | Potency [18] | Potency [11] | Potency [12] | Potency [14] | Potency [15] | Potency [16]

C=C(C)C(=O)OCCOc1ccccc1
inactive: Potency [1] | Potency [2] | outcome [3] | Potency [4] | Potency [19] | activity change, positive = activation [20] 3.64% | Potency [5] | Potency [6] | Potency [7] | Potency [8] | Potency [17] | Potency [9] | Potency [18] | max response [10] 8.99% | Potency [11] | Potency [12] | Potency [14] | Potency [15] | Potency [16]

CC[C@@H]1C[C@H](N(Cc2cc(C(F)(F)F)cc(C(F)(F)F)c2)C(C)=O)c2cc(C(F)(F)F)ccc2N1C(=O)OC(C)C
inactive: Potency [1] | Potency [2] | outcome [3] | Potency [4] | Potency [5] | Potency [7] | Potency [8] | Potency [17] | Potency [9] | Potency [18] | Potency [12] | Potency [13] | Potency [14] | Potency [16]

CCN(CC)CCc1nc(-c2ccccc2)no1
inactive: Potency [1] | Potency [2] | outcome [3] | Potency [4] | Potency [19] | activity change, positive = activation [20] 0.733% [at 42.5 µM] | Potency [5] | Potency [7] | Potency [8] | Potency [17] | Potency [9] | max response [10] 0.0849% | Potency [11] | Potency [12] | Potency [14] | Potency [15] | Potency [16]

CC(C)(C)c1cc(O)c(C(C)(C)C)cc1O
active: Potency [19] 24.3 µM | Potency [6] 24.5 µM | Potency [9] 17.4 µM
inactive: Potency [1] | Potency [2] | outcome [3] | Potency [4] | activity change, positive = activation [20] -60.5% | Potency [5] | Potency [7] | Potency [8] | Potency [17] | Potency [18] | Potency [11] | Potency [13] | Potency [16]

CC(CN)CCCN (stereo not drawn)
active: Potency [4] 0.357 µM
inactive: Potency [1] | Potency [2] | outcome [3] | Potency [19] | activity change, positive = activation [20] -0.964% | Potency [5] | Potency [7] | Potency [8] | Potency [17] | Potency [9] | Potency [18] | max response [10] 1.48% | Potency [11] | Potency [12] | Potency [13] | Potency [14] | Potency [15] | Potency [16]

CC(=O)[C@@]1(O)CC[C@H]2[C@@H]3C[C@H](C)C4=CC(=O)CC[C@]4(C)[C@H]3CC[C@@]21C
inactive: Potency [1] | Potency [2] | outcome [3] | Potency [4] | activity change, positive = activation [20] -36.6% [at 42.5 µM] | Potency [5] | Potency [7] | Potency [8] | Potency [18] | Potency [11] | Potency [13] | Potency [14] | Potency [15]
active: Potency [19] 23.7 µM | Potency [10] 19 µM | Potency [16] 6.74 µM

O=[N+]([O-])c1cccc(Cl)c1Cl
inactive: Potency [1] | Potency [2] | outcome [3] | Potency [4] | Potency [19] | activity change, positive = activation [20] 2.5% | Potency [5] | Potency [6] | Potency [7] | Potency [8] | Potency [18] | max response [10] -16.4% | Potency [12] | Potency [13] | Potency [14] | Potency [15] | Potency [16]

O=C1c2cccc(O)c2C(=O)c2c(O)cc(CO)cc21
inactive: Potency [1] | Potency [2] | outcome [3] | Potency [4] | activity change, positive = activation [20] -22.2% | Potency [5] | Potency [7] | Potency [8] | Potency [17] | Potency [18] | Potency [11] | Potency [12] | Potency [13] | Potency [14] | Potency [16]

CNS(=O)(=O)Cc1ccc2[nH]cc(CCN(C)C)c2c1
inactive: Potency [1] | Potency [2] | outcome [3] | Potency [4] | Potency [5] | Potency [6] | Potency [7] | Potency [8] | Potency [17] | Potency [9] | Potency [18] | Potency [11] | Potency [13] | Potency [14] | Potency [15] | Potency [16]

CC(C)(C)C1CCCCC1O (stereo not drawn)
inactive: Potency [1] | Potency [2] | outcome [3] | Potency [4] | Potency [5] | Potency [7] | Potency [8] | Potency [17] | Potency [9] | Potency [18] | max response [10] 0.612% | Potency [11] | Potency [13] | Potency [16]
